SMILES strings stand for the structures. The whole screen tested about 340,000 compounds, of which about 490 (0.14%) were called active. This is one part of a sample in which actives are shown more often than they occur. A number with no mark means an inactive call. No stated cut-off is given here; in the data, active means inhibition above about 12%; inconclusive means no clear call, values can overlap the other calls; inactive means below about 7.3%.

For this experiment, the target named is Kelch-like ECH-associated protein 1 (Homo sapiens) (UniProt Q14145). Put plainly: disruptors of Keap1 binding to Nrf2 – biochemical, fluorescence polarization, single point, primary screen (AID 504523).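 Further: human Keap1 Kelch domain with fluorescein labeled Nrf2 9mer peptide probe; 0% = neutral control wells and 100% = peptide positive control.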 The conditions noted are these: Keap1 Kelch-Nrf2 peptide fluorescence polarization, 1536-well; at 9.4 µM; stronger effect = higher value. (Fluorescence polarisation rises when a labelled molecule tumbles more slowly, as on binding a larger partner.)
Kelch-like ECH-associated protein 1 (Homo sapiens), sequence (Q14145 whole entry, looked up, the tested form may be a part): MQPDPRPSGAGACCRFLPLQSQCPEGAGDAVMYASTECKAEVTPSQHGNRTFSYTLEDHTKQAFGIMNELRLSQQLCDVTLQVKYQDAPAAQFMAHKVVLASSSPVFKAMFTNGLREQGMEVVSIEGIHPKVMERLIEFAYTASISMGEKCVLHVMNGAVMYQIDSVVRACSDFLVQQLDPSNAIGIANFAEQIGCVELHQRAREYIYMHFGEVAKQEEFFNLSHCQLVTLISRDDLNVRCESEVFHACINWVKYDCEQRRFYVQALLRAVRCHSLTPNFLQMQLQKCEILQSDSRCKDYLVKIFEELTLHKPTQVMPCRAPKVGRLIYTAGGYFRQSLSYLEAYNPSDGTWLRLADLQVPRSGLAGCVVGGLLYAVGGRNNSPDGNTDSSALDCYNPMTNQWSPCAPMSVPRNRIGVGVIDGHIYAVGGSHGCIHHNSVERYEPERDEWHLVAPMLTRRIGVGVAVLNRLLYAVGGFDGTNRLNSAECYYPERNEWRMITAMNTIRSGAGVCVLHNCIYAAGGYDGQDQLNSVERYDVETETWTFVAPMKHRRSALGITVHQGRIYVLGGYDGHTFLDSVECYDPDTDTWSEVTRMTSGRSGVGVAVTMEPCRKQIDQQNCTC
`O=C(O)CC(c1ccccc1)n1cnnn1` (stereo not given): the inhibition is -4.84%. With `O=C1c2ccccc2S(=O)(=O)c2cc(N3CCN(c4ccccn4)CC3)ccc21` the figure was 3.87%; with `COC(=O)c1ccc(NC(=S)Nc2cccc(C)n2)cc1`, 1.2%; with `CC(OC(=O)c1ccccc1OCc1ccc(Cl)cc1)C(N)=O` (stereo not given), -6.61%. With `c1ccc2c(c1)OCCOCCOCCO2` the figure was 1.51%; with `CCN1/C(=C\c2ccc3ccccc3[n+]2CC)Sc2cc(C)ccc21`, 15.5% (active). As for `O=C(O)CC(Cn1cnnn1)c1ccccc1` (stereo not given), the inhibition is 20.2% (active). Consider `O=C(O)CC(CC(=O)N1CCOCC1)c1ccccc1` (stereo not given), for which the inhibition was -1.3%. As to `CCCc1nc(-c2cc3cc(C)ccc3[nH]c2=O)no1`, the inhibition is 0.406%.

With `Cc1cccc(C2c3c(n(C)c(=O)n(C)c3=O)N=C3c4ccccc4C(=O)C32)c1` (stereo not given), the inhibition is -0.0535%. As for `COC(=O)C[n+]1cccc2ccccc21`, the inhibition was 36.4% (active). Regarding `CCCCNC(=O)C1CCCN(S(=O)(=O)c2ccc(S(=O)(=O)NCC(C)C)cc2)C1` (stereo not given), the inhibition was -0.397%.

In the case of `OC1CSc2nc3ccccc3n2C1` (stereo not given), the inhibition is 1.42%. As to `CN(C(=O)CC1C(=O)NCCN1Cc1ccc(F)cc1Cl)C1CCCCC1` (stereo not given), the inhibition is -12.6%. With `Oc1ccc2ccc3cccc[n+]3c2c1` the figure was 128% (active); with `C=CCOC(=O)N1CCC2CC1c1cc(-c3ccc(OC)cc3)ccc12` (stereo not given), -0.448%; with `CC(Sc1nnc(C2CC2)n1C1CC1)C(=O)Nc1ccc(C(N)=O)cc1` (stereo not given), -1.4%. For the molecule `NC(=O)c1ccccc1N=Cc1ccc2ccccc2c1`, the inhibition was -5.11%. On to `COc1ccc(Nc2nc(-c3cccnc3)nc3ccccc23)cn1`, for which the inhibition was 20.8% (active). For the molecule `CCOC(=O)c1c(C)n(C)c2ccc(OC)c(NC(=O)CN3CCC4(CC3)OCCO4)c12`, the inhibition is -2.53%. On to `Nc1ccc2nc3c(=O)[nH]c(=S)[nH]c3nc2c1`, for which the inhibition is 39% (active).

`COc1ccc(S(=O)(=O)N2C[C@H]3CON(C)[C@H]3C[C@H]2c2cccc(Br)c2)cc1`: the inhibition was -1.34%. With `N#CCc1c[nH]c2ccc([N+](=O)[O-])cc12` the figure was 0.344%; with `CSCC[C@H](NC(=O)CCCn1nnc2ccccc2c1=O)C(=O)O`, -3.2%; with `O=C(Cc1ccc(Cl)cc1)NCc1nc(-c2ccccc2)no1`, -0.917%. With `Cc1ccc(S(=O)(=O)N2[C@@H](c3cccc4ccccc34)C(C(=O)O)=C[C@H]2C(C)(C)C)cc1`, the inhibition was 6.06%.

As for `Cc1cccc2cc3c(N)c(C(=O)N4CCCc5ccccc54)sc3nc12`, the inhibition is -5.05%. As to `CSCCC(NC(=O)COc1ccccc1)C(=O)N1CCN(c2cccc(C(F)(F)F)c2)CC1` (stereo not given), the inhibition is 1.75%. On to `COc1ccc(C2c3ccc(O)cc3Oc3ncn(CCCO)c(=N)c32)cc1OC` (stereo not given), for which the inhibition was 28.8% (active). On to `COc1ccc(-c2nonc2NC(=O)c2oc3ccc(F)cc3c2C)cc1OC`, for which the inhibition was 4.52%. As for `Cc1ccccc1CNC(=O)CCC(=O)N1Cc2ccccc2Oc2ncccc21`, the inhibition is 0.575%. With `O=C1[C@H]2[C@@H](c3ccc(F)cc3)N3C(=O)N(c4ccc(C(F)(F)F)cc4)C(=O)[C@@]3(Cc3ccccc3)[C@H]2C(=O)N1C1CCCCC1` the figure was -3.09%; with `O=S1(=O)CC/C(=N\Nc2ccc(F)cc2)c2ccsc21`, 3.88%; with `CCOCCc1c(O)nc(SCC(=O)NCc2ccco2)[nH]c1=O`, -1.62%. Take `O=C1c2cccc3c([N+](=O)[O-])ccc(c23)C(=O)N1CC1CCCO1` (stereo not given): the inhibition is -6.02%. As for `COc1ccc(NC(=O)CN(C)C(=O)c2n[nH]c3ccccc23)cc1`, the inhibition is 0.904%. The value for `Clc1ccc2c(c1)C1=C(C(c3ccncc3)O2)C(c2ccc(Br)cc2)n2ncnc2N1` (stereo not given) was -2.67%.

For `O=C(NCc1cccs1)C1CCN(S(=O)(=O)c2ccc3c(c2)OCCO3)CC1`, the inhibition is -2.29%. Take `Cc1cccc(N=Nc2c(O)[nH]c3ccc(F)cc23)c1`: the inhibition was 0.392%.

On to `N#Cc1cccc(CSc2ncnc(N)n2)c1`, for which the inhibition was -4.01%. With `CC(O)c1ccc(OCCN(C)c2ccccn2)cc1` (stereo not given), the inhibition was 2.21%.

`COc1ccc(S(=O)(=O)Nc2ccccc2C(=O)N2CCCC2)cc1C`: the inhibition was -0.35%. As to `Cc1c(C(=O)NC(=S)NCc2cccnc2)oc2ccccc12`, the inhibition was -0.251%. Consider `CCOC(=O)CC(NC(=O)C1c2ccccc2Oc2ccccc21)c1ccc(C)cc1` (stereo not given), for which the inhibition is -0.485%. The value for `CCS(=O)(=O)Nc1ccc(C(=O)NCCSc2ccccc2)cc1` was -1.14%. Turning to `COc1ccccc1CNC(=O)C1Cc2ccccc2C(=O)O1` (stereo not given), the inhibition is 0.554%. With `O=C(CCNc1n[nH]c(=O)[nH]c1=O)N/N=C\c1ccc(Br)cc1` the figure was -2.4%; with `CCOc1cc(CNCc2ccccn2)ccc1OCC(=O)NC(C)(C)C`, -3.19%. Take `O=C(OCC(=O)N(CCc1ccccc1)Cc1ccccc1)c1ccccc1[N+](=O)[O-]`: the inhibition is 1%. With `Cc1ccc(S(=O)(=O)CCC(=O)OCC(=O)N(C)Cc2ccccc2)cc1`, the inhibition is -7.11%. In the case of `CN/C(=C\[N+](=O)[O-])NCCSCc1csc(CN(C)C)n1`, the inhibition was -2.6%. As for `COc1ccc(C(CNC(=O)c2cc(S(=O)(=O)Nc3cccc(C)c3)ccc2C)N2CCCC2)cc1` (stereo not given), the inhibition is -2.75%. On to `COC(C[C@H](O)CC(=O)COCc1ccccc1)OC`, for which the inhibition is -0.107%. Consider `Cc1ccc(-n2ncc(C(=O)NC3CC3)c2C2CCN(C(=O)OC(C)(C)C)CC2)c(C)c1`, for which the inhibition is -3.33%. `CN1c2ccc([N+](=O)[O-])cc2C(C)(C)C12C=Cc1cc(C(=O)O)ccc1O2` (stereo not given): the inhibition is 4.39%.

Consider `CC(=O)Oc1ccc(C(C)=O)c2c1OCCO2`, for which the inhibition is -3%.

With `COc1cccc(NC(=O)CN(C)C(C)C(=O)Nc2ccc(C#N)cc2)c1` (stereo not given), the inhibition was 4.55%.

For the molecule `O=C(CNC(=O)c1ccc(Br)o1)NCC1CCCO1` (stereo not given), the inhibition was 3.4%. With `c1ccc(-c2cn3c(n2)CCc2ccc4cccnc4c2-3)cc1`, the inhibition is 0.967%. With `O=S(=O)(c1ccc(Br)cc1)c1nc(-c2ccccc2)oc1N1CCOCC1` the figure was -9.08%.

As usually defined, the inhibition is the relative decrease from the control value, in per cent.
